Results filed as inconclusive are left out. Activity calls are given as the source filed them. Calls follow the shape of the dose curve; as a rule, active = well fitted curve in the direction sought with a large enough effect; inconclusive = small, poorly fitted or top-dose-only effect, or another doubt; inactive = no such curve, though single readings can be large; an effect the other way counts as inactive or inconclusive.
test: Cellular Toxicity (caspase-3) HepG2 (AID 654); settings: HepG2 caspase-3 activation, luminescence, 0% = DMSO only, 100% = tamoxifen; series mostly up to 92.2 µM; caspase-3 activation: at the top concentration;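 also: cells exposed to compound for 16 hours before reading; 0% = DMSO alone and 100% = caspase signal from 100 µM tamoxifen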
Summary of the method: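 qHTS, HepG2, 1500 cells/well, complete medium; cpd 16 h 37 °C; Caspase-Glo 3/7, 20 min RT; lum. Norm: DMSO vs 100 uM tamoxifen; AC50 Hill fit.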

Compound	caspase-3 activation	outcome
Oc1ccc(/C=C/c2cc(O)cc(O)c2)cc1	-3.55% (inactive)	
C[C@H]1O[C@@H](O[C@H]2[C@@H](O)C[C@H](O[C@H]3[C@@H](O)C[C@H](O[C@H]4CC[C@@]5(C)[C@H](CC[C@@H]6[C@@H]5C[C@@H](O)[C@]5(C)[C@@H](C7=CC(=O)OC7)CC[C@]65O)C4)O[C@@H]3C)O[C@@H]2C)C[C@H](O)[C@@H]1O	-2.01% (inactive)	
CCOC(C)OCC	0.403% (inactive)	
OCC(O)CO		inactive
OCc1ccccc1	-0.0754% (inactive)	
Cc1ccc(S(=O)(=O)O)cc1C	0.465% (inactive)	
Nc1nccs1	0.563% (inactive)	
CC1=CCC2CC1C2(C)C (configuration not stated)	0.611% (inactive)	
CCCCC	-0.0923% (inactive)	
COC(=O)c1ccccc1O	1.52% (inactive)	
Nc1ccc(N=Nc2ccccc2)c(N)n1	-1.68% (inactive)	

test: Cellular Toxicity (caspase-3) Jurkat (AID 655); settings: Jurkat caspase-3 activation, luminescence; series mostly up to 92.2 µM; caspase-3 activation: at the top concentration;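 also: cells exposed to compound for 16 h at 37 °C before reading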; also: potency is read from the fitted curve at half-maximal effect
Summary of the method: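 Caspase 3/7 activation is scored as increased luminescence in Jurkat cells cultured with compound for 16 hours in complete medium. AC50 values come from Hill fits of qHTS concentration-response data normalized to DMSO and 100 uM tamoxifen controls.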

Compound	caspase-3 activation	Potency
Oc1ccc(/C=C/c2cc(O)cc(O)c2)cc1	-8.18% (inactive)	
C[C@H]1O[C@@H](O[C@H]2[C@@H](O)C[C@H](O[C@H]3[C@@H](O)C[C@H](O[C@H]4CC[C@@]5(C)[C@H](CC[C@@H]6[C@@H]5C[C@@H](O)[C@]5(C)[C@@H](C7=CC(=O)OC7)CC[C@]65O)C4)O[C@@H]3C)O[C@@H]2C)C[C@H](O)[C@@H]1O		12.6 nM (active)
CCOC(C)OCC	0.682% (inactive)	
OCC(O)CO		inactive
OCc1ccccc1	0.0547% (inactive)	
Cc1ccc(S(=O)(=O)O)cc1C	1.23% (inactive)	
Nc1nccs1	0.19% (inactive)	
CC1=CCC2CC1C2(C)C (configuration not stated)	0.134% (inactive)	
CCCCC	-1% (inactive)	
COC(=O)c1ccccc1O	-0.16% (inactive)	
Nc1ccc(N=Nc2ccccc2)c(N)n1	-0.854% (inactive)	

test: Cellular Toxicity (caspase-3) HUV-EC-C (AID 656); settings: HUV-EC-C cells, caspase-3 activation (apoptosis), vehicle = 0, 100 µM tamoxifen = 100%; series mostly up to 92.2 µM; caspase-3 activation: at the top concentration
Summary of the method: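 Read-out: luminescence proportional to caspase 3/7 activity, measured 20 min after adding Caspase-Glo 3/7 reagent. Cells (HUV-EC-C) had received compound for 16 hr at 37°C. Increases relative to DMSO and 100 uM tamoxifen gave concentration-response AC50 values.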

Compound	caspase-3 activation	outcome
Oc1ccc(/C=C/c2cc(O)cc(O)c2)cc1	-6.59% (inactive)	
C[C@H]1O[C@@H](O[C@H]2[C@@H](O)C[C@H](O[C@H]3[C@@H](O)C[C@H](O[C@H]4CC[C@@]5(C)[C@H](CC[C@@H]6[C@@H]5C[C@@H](O)[C@]5(C)[C@@H](C7=CC(=O)OC7)CC[C@]65O)C4)O[C@@H]3C)O[C@@H]2C)C[C@H](O)[C@@H]1O	1.52% (inactive)	
CCOC(C)OCC	-2.87% (inactive)	
OCC(O)CO		inactive
OCc1ccccc1	0.572% (inactive)	
Cc1ccc(S(=O)(=O)O)cc1C	12.4% (inactive)	
Nc1nccs1	2.15% (inactive)	
CC1=CCC2CC1C2(C)C (configuration not stated)	-5.18% (inactive)	
CCCCC	-0.0778% (inactive)	
COC(=O)c1ccccc1O	-3.67% (inactive)	
Nc1ccc(N=Nc2ccccc2)c(N)n1	-4.37% (inactive)	

test: Cellular Toxicity (caspase-3) SHSY5Y (AID 657); settings: SH-SY5Y caspase-3 activation; series mostly up to 91.7 µM; caspase-3 activation: at the top concentration;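 also: cells exposed to compound for 16 hours at 37 °C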
Summary of the method: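 Cells plated and incubated 5 h at 37 °C, dosed over a concentration range, incubated 16 h, then given Caspase-Glo 3/7 reagent for 1 h at room temperature before luminescence reading. Staurosporine (10 uM) defined full stimulation.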

Compound	caspase-3 activation	Potency
Oc1ccc(/C=C/c2cc(O)cc(O)c2)cc1	-6.1% (inactive)	
C[C@H]1O[C@@H](O[C@H]2[C@@H](O)C[C@H](O[C@H]3[C@@H](O)C[C@H](O[C@H]4CC[C@@]5(C)[C@H](CC[C@@H]6[C@@H]5C[C@@H](O)[C@]5(C)[C@@H](C7=CC(=O)OC7)CC[C@]65O)C4)O[C@@H]3C)O[C@@H]2C)C[C@H](O)[C@@H]1O	-3.06% (inactive)	
CCOC(C)OCC	1.22% (inactive)	
OCC(O)CO		inactive
OCc1ccccc1	4.42% (inactive)	
Cc1ccc(S(=O)(=O)O)cc1C	2.66% (inactive)	
Nc1nccs1	1.52% (inactive)	
CC1=CCC2CC1C2(C)C (configuration not stated)	1.65% (inactive)	
CCCCC	1.57% (inactive)	
COC(=O)c1ccccc1O	0.0798% (inactive)	
Nc1ccc(N=Nc2ccccc2)c(N)n1	-7.14% (inactive)	

test: Cellular Toxicity (caspase-3) BJ (AID 658); settings: BJ fibroblasts, luminescence; Potency: caspase-3 activation; series mostly up to 91.7 µM; caspase-3 activation: at the top concentration
Summary of the method: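 BJ human foreskin fibroblasts, 1000 cells/well, treated 16 hours at 37 °C in complete medium; caspase 3/7 activity by Caspase-Glo luminescence after 1 hr at room temperature. Normalized to DMSO and 10 uM staurosporine; AC50 from Hill fits.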

Compound	caspase-3 activation	Potency
Oc1ccc(/C=C/c2cc(O)cc(O)c2)cc1	-8.3% (inactive)	
C[C@H]1O[C@@H](O[C@H]2[C@@H](O)C[C@H](O[C@H]3[C@@H](O)C[C@H](O[C@H]4CC[C@@]5(C)[C@H](CC[C@@H]6[C@@H]5C[C@@H](O)[C@]5(C)[C@@H](C7=CC(=O)OC7)CC[C@]65O)C4)O[C@@H]3C)O[C@@H]2C)C[C@H](O)[C@@H]1O	2.46% (inactive)	
CCOC(C)OCC	2.2% (inactive)	
OCC(O)CO		inactive
OCc1ccccc1	0.757% (inactive)	
Cc1ccc(S(=O)(=O)O)cc1C	-0.283% (inactive)	
Nc1nccs1	1.46% (inactive)	
CC1=CCC2CC1C2(C)C (configuration not stated)	1.99% (inactive)	
CCCCC	-0.687% (inactive)	
COC(=O)c1ccccc1O	-0.286% (inactive)	
Nc1ccc(N=Nc2ccccc2)c(N)n1	-5.98% (inactive)	

test: Cellular Toxicity (caspase-3) MRC-5 (AID 659); settings: MRC-5 cells, luminescence, normalized: DMSO 0%, 10 µM staurosporine 100%; series mostly up to 91.7 µM; caspase-3 activation: at the top concentration;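 also: cells exposed to compound for 16 h at 37 °C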
Summary of the method: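 MRC-5 human normal lung fibroblasts, 1500 cells/well, treated 16 h at 37 °C in complete medium. Caspase 3/7 measured by Caspase-Glo luminescence after 1 h at room temperature. Normalized to DMSO and 10 uM staurosporine; AC50 from Hill fit.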

Compound	caspase-3 activation	outcome
Oc1ccc(/C=C/c2cc(O)cc(O)c2)cc1	-6.32% (inactive)	
C[C@H]1O[C@@H](O[C@H]2[C@@H](O)C[C@H](O[C@H]3[C@@H](O)C[C@H](O[C@H]4CC[C@@]5(C)[C@H](CC[C@@H]6[C@@H]5C[C@@H](O)[C@]5(C)[C@@H](C7=CC(=O)OC7)CC[C@]65O)C4)O[C@@H]3C)O[C@@H]2C)C[C@H](O)[C@@H]1O	3.82% (inactive)	
CCOC(C)OCC	1.11% (inactive)	
OCC(O)CO		inactive
OCc1ccccc1	-0.224% (inactive)	
Cc1ccc(S(=O)(=O)O)cc1C	-0.389% (inactive)	
Nc1nccs1	1.53% (inactive)	
CC1=CCC2CC1C2(C)C (configuration not stated)	-0.299% (inactive)	
CCCCC	1.73% (inactive)	
COC(=O)c1ccccc1O	0.587% (inactive)	
Nc1ccc(N=Nc2ccccc2)c(N)n1	-2.63% (inactive)	

test: Cellular Toxicity (caspase-3) Mesangial (AID 660); settings: mesangial cells, normalized: DMSO 0%, 100 µM tamoxifen 100%; series mostly up to 91.7 µM; caspase-3 activation: at the top concentration;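 also: cells exposed to compound for 16 h before the caspase read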
Summary of the method: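 Concentration-response qHTS: compound-induced rise in caspase 3/7 luminescence in human mesangial cells after 16 h, normalized to DMSO and 100 uM tamoxifen controls.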

Compound	caspase-3 activation	outcome
Oc1ccc(/C=C/c2cc(O)cc(O)c2)cc1	-2.72% (inactive)	
C[C@H]1O[C@@H](O[C@H]2[C@@H](O)C[C@H](O[C@H]3[C@@H](O)C[C@H](O[C@H]4CC[C@@]5(C)[C@H](CC[C@@H]6[C@@H]5C[C@@H](O)[C@]5(C)[C@@H](C7=CC(=O)OC7)CC[C@]65O)C4)O[C@@H]3C)O[C@@H]2C)C[C@H](O)[C@@H]1O	0.223% (inactive)	
CCOC(C)OCC	-0.702% (inactive)	
OCC(O)CO		inactive
OCc1ccccc1	-0.879% (inactive)	
Cc1ccc(S(=O)(=O)O)cc1C	0.784% (inactive)	
Nc1nccs1	-0.0849% (inactive)	
CC1=CCC2CC1C2(C)C (configuration not stated)	-1% (inactive)	
CCCCC	0.129% (inactive)	
COC(=O)c1ccccc1O	-1.11% (inactive)	
Nc1ccc(N=Nc2ccccc2)c(N)n1	-0.686% (inactive)	

Reference: PubChem BioAssay (NCATS)
